According to PubChem BioAssay AID651784 (National Center for Advancing Translational Sciences (NCATS), 2012):
“And” between values parts separate entries of the source, which are not always exact repeats. Equal values may be shown once. Results filed as inconclusive are left out. The source made the active and inactive calls. Calls follow the shape of the dose curve; as a rule, active = well fitted inhibition curve with a large enough effect; inconclusive = small, poorly fitted or top-dose-only effect; inactive = no such curve, though single readings can be large or run the other way.

test: Acumen qHTS Assay for Inhibitors of the mTORC1 Signaling Pathway in MEF (Tsc2-/-, p53-/-) Cells: Hit Validation; details: Acumen imaging; activity change, negative = inhibition: at 37.3 µM (top of the series);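 also: phospho-rpS6 Ser235/236 immunofluorescence normalized to propidium iodide cell count; nearly all actives have a fitted effect of over 65% in size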;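 as to activity change, negative = inhibition: cells exposed to compound for 24 hours; plate controls were DMSO for no effect and 7.5 nM rapamycin control for full effect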
Potency is read from the fitted curve at half-maximal effect.

Compound	activity change, negative = inhibition	Potency
CCCSc1oc(-c2ccco2)nc1S(=O)(=O)c1ccc(Br)cc1	4.39%	
CCCCS(=O)(=O)c1oc(-c2ccc(F)cc2)nc1S(=O)(=O)c1ccccc1	-151%	
O=C(CCOc1ccccc1)N(Cc1cccnc1)c1nc2c(F)cccc2s1		11.7 µM (active)
CCc1ccc(-c2nc(CSCC(=O)NCc3ccc(C)cc3)c(C)o2)cc1	4.67%	
CC(C)(C)OC(=O)N1CCC(c2c(C(=O)NCCN3CCC(Cc4ccccc4)CC3)cnn2-c2cccc(Cl)c2)CC1	-98.8%	
Cc1cc(C)c(/C=C2\C(=O)Nc3ccccc32)[nH]1	0.812% and 7.57%	
CCOC(=O)N1CCN(Cc2nc3cc(NC(=O)CC(C)C)ccc3n2C(C)C)CC1		2.61 µM (active)
CCOC(=O)c1c(C)[nH]c(CCC(=O)NCCCN2CCN(c3cc(C)ccc3C)CC2)c1C		16.5 µM (active)
CCCCN(C)CC(O)Cn1cc(/C=C/C(=O)c2ccc(C)cc2)c2ccccc21 (stereo not drawn)		13.1 µM (active)
Cc1cccc(-n2cnc3cc(C(=O)NC4CCCCCC4)ccc32)c1		18.5 µM (active)
CCOc1ccc(Nc2nc(N)c(C(=O)c3ccccc3Cl)s2)cc1	-95%	
COC(=O)c1c(C)oc2ccc(N(C(=O)c3ccncc3)S(=O)(=O)c3ccc(OC)cc3)cc12		1.85 µM (active)
Cc1nn(CCCC(=O)NCc2ccccc2)c(=O)c2c1sc1ccccc12	13.7%	
COc1cccc(-c2nnc3sc(CN4CCCCC4)cn23)c1		1.04 µM (active)
COc1ccc(NC(=O)CSc2c3c(nc4ccccc24)CCC3)c(OC)c1	11.1%	
CC(C)CCNC(=O)c1cccc(Nc2nc3ccccc3n3nnnc23)c1	-88.5%	
Cc1cc(C)c(NC(=O)c2sc3nc(C)cc(C)c3c2NC(=O)c2ccccc2)c(C)c1	-8.54%	
CCn1c(=O)sc2cc(NS(=O)(=O)c3ccc(F)c(C)c3)ccc21	-28.9%	
CC(=O)Nc1ccc2nc(-c3cc(C)ccc3C)[nH]c2c1	-21.9%	
CC(C)(C)c1ccc(C2NC(=O)c3n[nH]c(-c4cccs4)c32)cc1 (stereo not drawn)	-6.84%	
CCc1ccc(NC(=O)Cn2c(=O)n(-c3ccc(OC)cc3)c(=O)c3ccc(C(=O)NCc4ccc(C)cc4)cc32)cc1		4.65 µM (active)
CC(C)S(=O)(=O)c1oc(-c2ccc(F)cc2)nc1S(=O)(=O)c1ccc(F)cc1	-95%	
CC[C@H](CO)Nc1nc(NCc2ccccc2)c2ncn(C(C)C)c2n1	-22.4%	
